# Reference: the supplement of paper PMC8728848
# This excerpt belongs to a sample that is enriched for the strongest signals.
# Columns and labels:
# Experiment in all cases: glycan array binding signal (z-score within array); higher = stronger binding
# Details in all cases: glycan notation: IUPAC condensed, linker removed
# Fuc(a1-2)Gal(b1-4)GlcNAc = target: Fuc(a1-2)Gal(b1-4)GlcNAc
# How it was run: (§1)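 Glycan array data were curated from 3228 arrays in the Consortium for Functional Glycomics database and kept only where the protein sequence was available. Glycan names were converted to IUPAC-condensed notation, and columns mapping to the same glycan were averaged. The binding signal is a within-array Z-score, averaged across arrays of the same protein sequence at different concentrations or buffers and across linkers. Negative Z-scores can be read as non-binding.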
# [1] = target: Fuc(a1-2)Gal6S(b1-4)GlcNAc
# How it was run: as §1
# [2] = target: Fuc(a1-3)[Gal3S(b1-4)]Glc
# How it was run: as §1
# Gal(a1-3)Gal(b1-3)Glc = target: Gal(a1-3)Gal(b1-3)Glc
# How it was run: as §1
# Gal(a1-4)GlcNAc = target: Gal(a1-4)GlcNAc
# How it was run: as §1
# Gal(a1-6)Glc = target: Gal(a1-6)Glc
# How it was run: as §1
# Gal(b1-3)Gal = target: Gal(b1-3)Gal
# How it was run: as §1
# [3] = target: Gal(b1-3)GalNAc(b1-3)Gal(b1-4)GlcNAc
# How it was run: as §1
# [4] = target: Gal(b1-4)GlcNAc(b1-2)Man(a1-3)[Gal(b1-4)GlcNAc(b1-2)Man(a1-6)]Man(b1-4)GlcNAc(b1-4)GlcNAc
# How it was run: as §1
# Gal3S(b1-4)Glc6S = target: Gal3S(b1-4)Glc6S
# How it was run: as §1
# Gal3S(b1-4)GlcNAc = target: Gal3S(b1-4)GlcNAc
# How it was run: as §1
# Gal3S(b1-4)GlcNAc6S = target: Gal3S(b1-4)GlcNAc6S
# How it was run: as §1
# Gal3S6S(b1-4)GlcNAc6S = target: Gal3S6S(b1-4)GlcNAc6S
# How it was run: as §1
# Gal6S(b1-4)Glc6S = target: Gal6S(b1-4)Glc6S
# How it was run: as §1
# [5] = target: GalNAc(b1-3)Gal(a1-4)Gal(b1-4)GlcNAc
# How it was run: as §1
# Glc(b1-4)Glc = target: Glc(b1-4)Glc
# How it was run: as §1
# [6] = target: GlcNAc(b1-4)GlcNAc(b1-4)GlcNAc(b1-4)GlcNAc(b1-4)GlcNAc(b1-4)GlcNAc
# How it was run: as §1
# [7] = target: Man(a1-3)[Man(a1-6)]Man(b1-4)GlcNAc(b1-4)GlcNAc
# How it was run: as §1
# Man(b1-4)GlcNAc = target: Man(b1-4)GlcNAc
# How it was run: as §1
# [8] = target: Neu5Ac(a2-3)Gal(b1-3)GalNAc
# How it was run: as §1
# [9] = target: Neu5Ac(a2-3)Gal(b1-4)GlcNAc(b1-3)Gal(b1-4)GlcNAc
# How it was run: as §1
# [10] = target: Neu5Ac(a2-3)Gal(b1-4)GlcNAc(b1-6)[Gal(b1-3)]GalNAc
# How it was run: as §1
# [11] = target: Neu5Ac(a2-3)Gal(b1-4)GlcNAc6S
# How it was run: as §1
# [12] = target: Neu5Ac(a2-3)Gal(b1-4)[Fuc(a1-3)]GlcNAc(b1-3)Gal
# How it was run: as §1
# [13] = target: Neu5Ac(a2-8)Neu5Ac(a2-3)Gal(b1-4)Glc
# How it was run: as §1
# [14] = target: Neu5Ac(a2-8)Neu5Ac(a2-3)[GalNAc(b1-4)]Gal(b1-4)Glc
# How it was run: as §1
# [15] = target: Neu5Gc(a2-3)Gal(b1-3)GlcNAc
# How it was run: as §1
# Fuc(a1-4)GlcNAc = target: Fuc(a1-4)GlcNAc
# How it was run: as §1
# Gal(b1-2)Gal = target: Gal(b1-2)Gal
# How it was run: as §1
# [16] = target: Gal(b1-3)GalNAc(b1-4)[Neu5Ac(a2-3)]Gal(b1-4)Glc
# How it was run: as §1
# [17] = target: Gal(b1-3)[Neu5Ac(a2-6)]GlcNAc
# How it was run: as §1
# [18] = target: Gal3S(b1-3)[Fuc(a1-4)]GlcNAc
# How it was run: as §1
# Gal4S6S(b1-4)GlcNAc = target: Gal4S6S(b1-4)GlcNAc
# How it was run: as §1
# GlcA(b1-3)Gal = target: GlcA(b1-3)Gal
# How it was run: as §1
# [19] = target: GlcNAc(b1-3)Gal(b1-4)GlcNAc(b1-3)Gal(b1-4)GlcNAc
# How it was run: as §1
# [20] = target: GlcNAc(b1-4)[GlcNAc(b1-6)]GalNAc
# How it was run: as §1
# Kdn(a2-3)Gal(b1-3)GlcNAc = target: Kdn(a2-3)Gal(b1-3)GlcNAc
# How it was run: as §1
# [21] = target: Man(a1-2)Man(a1-2)Man(a1-3)[Man(a1-2)Man(a1-6)[Man(a1-3)]Man(a1-6)]Man(b1-4)GlcNAc(b1-4)GlcNAc
# How it was run: as §1
# [22] = target: Man(a1-2)Man(a1-3)[Man(a1-2)Man(a1-6)]Man
# How it was run: as §1
# [23] = target: Neu5Ac(a2-3)Gal(b1-3)GlcNAc
# How it was run: as §1
# [24] = target: Neu5Ac(a2-3)Gal(b1-3)[Neu5Ac(a2-6)]GalNAc
# How it was run: as §1
# [25] = target: Neu5Ac(a2-3)Gal(b1-4)[Fuc(a1-3)]GlcNAc(b1-3)Gal(b1-4)GlcNAc
# How it was run: as §1
# [26] = target: Neu5Ac(a2-3)Gal(b1-4)[Fuc(a1-3)]GlcNAc(b1-3)Gal(b1-4)[Fuc(a1-3)]GlcNAc(b1-3)Gal(b1-4)[Fuc(a1-3)]GlcNAc
# How it was run: as §1
# [27] = target: Neu5Ac(a2-3)[Neu5Ac(a2-6)]GalNAc
# How it was run: as §1
# Neu5Ac(a2-6)GalNAc = target: Neu5Ac(a2-6)GalNAc
# How it was run: as §1
# [28] = target: Neu5Ac(a2-8)Neu5Ac(a2-8)Neu5Ac
# How it was run: as §1
binder,measurement,setting,value
"FBG4 (Homo sapiens), Q96EF6 (protein) MGARLSRRRLPADPSLALDALPPELLVQVLSHVPPRSLVTRCRPVCRAWRDIVDGPTVWLLQLARDRSAEGRALYAVAQRCLPSNEDKEEFPLCALARYCLRAPFGRNLIFNSCGEQGFRGWEVEHGGNGWAIEKNLTPVPGAPSQTCFVTSFEWCSKRQLVDLVMEGVWQELLDSAQIEICVADWWGARENCGCVYQLRVRLLDVYEKEVVKFSASPDPVLQWTERGCRQVSHVFTNFGKGIRYVSFEQYGRDVSSWVGHYGALVTHSSVRVRIRLS",glycan array binding signal (z-score),Fuc(a1-2)Gal(b1-4)GlcNAc,-0.263
same,glycan array binding signal (z-score),[1],-0.475
same,glycan array binding signal (z-score),[2],-0.408
same,glycan array binding signal (z-score),Gal(a1-3)Gal(b1-3)Glc,-0.259
same,glycan array binding signal (z-score),Gal(a1-4)GlcNAc,-0.495
same,glycan array binding signal (z-score),Gal(a1-6)Glc,1.59
same,glycan array binding signal (z-score),Gal(b1-3)Gal,-0.536
same,glycan array binding signal (z-score),[3],-0.307
same,glycan array binding signal (z-score),[4],0.176
same,glycan array binding signal (z-score),Gal3S(b1-4)Glc6S,2.36
same,glycan array binding signal (z-score),Gal3S(b1-4)GlcNAc,0.201
same,glycan array binding signal (z-score),Gal3S(b1-4)GlcNAc6S,2.01
same,glycan array binding signal (z-score),Gal3S6S(b1-4)GlcNAc6S,6.42
same,glycan array binding signal (z-score),Gal6S(b1-4)Glc6S,3.24
same,glycan array binding signal (z-score),[5],-0.171
same,glycan array binding signal (z-score),Glc(b1-4)Glc,0.332
same,glycan array binding signal (z-score),[6],1.31
same,glycan array binding signal (z-score),[7],0.275
same,glycan array binding signal (z-score),Man(b1-4)GlcNAc,-0.448
same,glycan array binding signal (z-score),[8],-0.559
same,glycan array binding signal (z-score),[9],-0.49
same,glycan array binding signal (z-score),[10],-0.301
same,glycan array binding signal (z-score),[11],0.103
same,glycan array binding signal (z-score),[12],-0.522
same,glycan array binding signal (z-score),[13],-0.41
same,glycan array binding signal (z-score),[14],-0.266
same,glycan array binding signal (z-score),[15],-0.432
"Dectin-1 CTLD (Mus musculus), Q6QLQ4 (protein) MKYHSHIENLDEDGYTQLDFSTQDIHKRPRGSEKGSRAPSSPWRPIAVGLGILCFVVVVVAAVLGALAFWRHNSGRNPEEKDNFLSRNKENHKPTESSLDEKVAPSKASQTTGGFSQSCLPNWIMHGKSCYLFSFSGNSWYGSKRHCSQLGAHLLKIDNSKEFEFIESQTSSHRINAFWIGLSRNQSEGPWFWEDGSAFFPNSFQVRNTVPQESLLHNCVWIHGSEVYNQICNTSSYSICEKEL",glycan array binding signal (z-score),Fuc(a1-2)Gal(b1-4)GlcNAc,-0.083
same,glycan array binding signal (z-score),Fuc(a1-4)GlcNAc,-0.141
same,glycan array binding signal (z-score),Gal(b1-2)Gal,-0.384
same,glycan array binding signal (z-score),Gal(b1-3)Gal,-0.471
same,glycan array binding signal (z-score),[16],-0.16
same,glycan array binding signal (z-score),[17],-0.392
same,glycan array binding signal (z-score),[18],-0.474
same,glycan array binding signal (z-score),Gal4S6S(b1-4)GlcNAc,-0.021
same,glycan array binding signal (z-score),GlcA(b1-3)Gal,4.11
same,glycan array binding signal (z-score),[19],-0.18
same,glycan array binding signal (z-score),[20],9.99
same,glycan array binding signal (z-score),Kdn(a2-3)Gal(b1-3)GlcNAc,-0.044
same,glycan array binding signal (z-score),[21],0.004
same,glycan array binding signal (z-score),[22],-0.241
same,glycan array binding signal (z-score),Man(b1-4)GlcNAc,-0.259
same,glycan array binding signal (z-score),[23],-0.294
same,glycan array binding signal (z-score),[24],-0.324
same,glycan array binding signal (z-score),[25],-0.03
same,glycan array binding signal (z-score),[26],7.53
same,glycan array binding signal (z-score),[27],-0.211
same,glycan array binding signal (z-score),Neu5Ac(a2-6)GalNAc,0.06
same,glycan array binding signal (z-score),[28],5.28
